Screen size: about 3,300 compounds; about 280 (8.5%) were called active. The entries come from a sample that favours actives as a whole. Unmarked numbers belong to inactive results.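 Rule for the calls: active = mean growth inhibition over the two runs of 50% or more; inactive = mean growth inhibition under 50%.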

A short description of this assay: A549 NSCLC cell proliferation inhibitors – ATP luminescence, human non-small cell lung line, primary screen (AID 371).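 Note: compound exposure lasted 72 h before the ATP read; 0% = untreated cell signal and 100% = no luminescence left.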 To be noted: at 10 µM, active compounds read high.
Take `CCOc1ccc2nc(SCC(=O)Nc3ncccn3)[nH]c2c1`: the growth inhibition is -4.07%. For `CN1CC2(C)CN(C(c3ccccc3)c3ccccc3)CC(C)(C1)C2O` (stereo unspecified) the value was 6.36%. For `O=C1C(=O)N(CCN2CCOCC2)C(c2ccccn2)/C1=C(/O)c1ccccc1` (stereo unspecified) the value was 4.51%; for `COc1ccc(OC)c2c(N)c(C#N)c(C(F)(F)C(F)(F)F)nc12`, 2.04%; for `Cc1ccc2[nH]c3c(N4CCN(Cc5ccc6c(c5)OCO6)CC4)ncnc3c2c1`, 83.9% (active).

For the molecule `Cc1cc(=O)oc2cc(OCCSCCN3CCOCC3)ccc12`, the growth inhibition is 8.74%. For `O=C(Nc1ccc(Cl)cn1)C1CCCN1S(=O)(=O)c1ccccc1` (stereo unspecified) the value was -16.6%; for `O=C(NC1CCCCC1)N1CCSC1=Nc1ccccc1`, 83.3% (active).

On to `Cc1cc(=O)n(CCC(=O)O)c2ccccc12`, for which the growth inhibition is 0.16%. As for `COc1ccc(C2C(C#N)=C(C)NC3=C2C(=O)c2ccccc23)cc1` (stereo unspecified), the growth inhibition is 19.6%. In the case of `CCc1[nH]c(=O)c(C#N)c2c1CCCC2` it was 2.12%; in that of `CC(=O)Oc1ccc(C(c2ccc(OC(C)=O)cc2)c2ccccn2)cc1`, 14.2%; in that of `O=C(O)C1CC=CCC1C(=O)N1CCN(c2nc(-c3ccccc3)c3ccccc3n2)CC1` (stereo unspecified), 25.7%. Consider `CC1(C)CNC(=O)c2sc(N3CCOCC3)nc2C1`, for which the growth inhibition was 21.1%. `N#C/C(C(=O)N1CCOCC1)=C1/SC(Cc2ccccc2)C(=O)N1c1ccccc1` (stereo unspecified): the growth inhibition is 0%. For `COc1cccc(-c2nc(N3CCCCC3)c3ccccc3n2)c1O` the value was 49.3%; for `N#CC1=C(N)C(C#N)(C#N)[C@H](c2ccncc2)[C@H]2CN(C(=O)OCc3ccccc3)CC=C12`, 57.7% (active); for `Cc1nc(NS(=O)(=O)c2ccccc2)sc1NC(=O)OC(C)C`, 3.58%.

For the molecule `Cn1c(NCc2ccccc2)nc2c1c(=O)n(Cc1ccc(Br)cc1)c(=O)n2C`, the growth inhibition is 72.5% (active). Turning to `COc1cccc(N2CCN(c3ncnc4c3[nH]c3ccc(F)cc34)CC2C)c1` (stereo unspecified), the growth inhibition was 93% (active). In the case of `CCCCc1nc(NCC2CCCO2)c(C#N)c2c1COC(C)(C)C2` (stereo unspecified) it was 13.2%; in that of `CCOC(=O)c1nc2nc(C)c(Cl)c(=O)n2[nH]1`, -2.82%; in that of `COCCCNc1nc2c(c(=O)[nH]c(=O)n2C)n1CC(O)COc1ccccc1` (stereo unspecified), 13.7%. With `CCc1cccc(CC)c1N(COC)C(=O)Cn1nnc2ccccc21`, the growth inhibition was -7.86%. For `Cc1cc(C)n(S(=O)(=O)Cc2ccccc2)n1`, the growth inhibition is 6%. Regarding `C=C1C2(C(=O)Nc3nccs3)CCC(C2)C1(C)C` (stereo unspecified), the growth inhibition is 5.39%.

Turning to `COc1ccccc1N=Cc1nc(-c2ccccc2)oc1OC(C)=O`, the growth inhibition was 51.8% (active). For `CCOC(=O)c1cc2cc(OC)ccc2[nH]1` the value was 15.9%; for `COc1ccc(C(=O)Cn2c(N3CCCCC3)nc3c2c(=O)n(C)c(=O)n3C)cc1OC`, 8.72%; for `O=C(O)CCCCCCC1C(=O)NC(=O)N1CCC(O)C1CCCCC1` (stereo unspecified), -11.2%.

On to `Cc1nc(-c2c(-c3ccc(O)cc3O)noc2C(F)(F)F)cs1`, for which the growth inhibition is 41.5%. For `C=C(C)CN1CCN(c2c(CCC#N)c(C)c(C#N)c3nc4ccccc4n23)CC1` the value was 25.9%; for `Cn1c(=O)c2c(nc(Oc3ccc4c(c3)OCO4)n2Cc2ccc(Br)cc2)n(C)c1=O`, 38%; for `CN=c1sc2ccccc2n1CC(O)COc1ccccc1` (stereo unspecified), 25.3%. In the case of `COC(=O)CNC(=O)c1c(C)cc(=O)oc1C` it was 0.81%; in that of `Cc1cc(C)n(C(=O)CSc2nc3ccccc3o2)n1`, -7.75%; in that of `O=C1c2ccccc2-c2onc3ccc(NCc4ccco4)c1c23`, 50.2% (active).

In the case of `COc1cccc(-c2nc(NCCN3CCOCC3)c3ccccc3n2)c1O`, the growth inhibition is 80.7% (active). For `CCCOc1ccc(C(C)=O)cc1CSCCC#N` the value was 8.19%; for `CCOC(=O)c1ccc(N=Cc2nc(-c3ccccc3)oc2OC(C)=O)cc1`, 55.3% (active). In the case of `O=C1OC(N2CCN(C/C=C/c3ccccc3)CC2)c2ccccc21` (stereo unspecified) it was 7.88%; in that of `CCOC(=O)C1=C(C)NC(SCC(=O)Nc2nc(C)cs2)=C(C#N)C1c1cccs1` (stereo unspecified), 86.8% (active).

Take `Cc1ccc(Cn2ncc3c(N4CCN(c5ccc(C)cc5)CC4)ncnc32)cc1`: the growth inhibition was 30.8%. For `COc1cc2c(C(=O)N3CCN(c4ccccc4)CC3)c(C)oc2cc1Br` the value was 60.9% (active); for `CCN(CC)C(=O)c1ccc(O)c(OC)c1`, -6.2%; for `N#Cc1c(NCCCO)nc(-c2ccccc2)c2c1CCCC2`, 32.5%. With `O=C(Cc1ccc(Cl)cc1)Nc1cccc(-c2nnc(-c3ccco3)o2)c1`, the growth inhibition was 20.9%.

Turning to `CC1(C)CC(=O)C(C=N)=C(O)C1`, the growth inhibition is 1.41%. For `CC(C)(C#N)C(C)(C)c1nn[nH]n1` the value was -3.48%; for `CCOc1ccc(C2=Nn3c(nnc3-c3cccnc3)SC2)cc1`, 22.4%. On to `COc1cccc(-c2nc(N3CC(C)CC(C)C3)c3ccccc3n2)c1O` (stereo unspecified), for which the growth inhibition was 30.1%.

On to `COCCNc1oc(-c2ccc(F)cc2)nc1C#N`, for which the growth inhibition is 2.78%. In the case of `COC(=O)CN1C2(C#N)CCCCC2CC2CCCCC21C#N` (stereo unspecified) it was 5.83%; in that of `C#CC1CN(Cc2ccccc2)CC(C#C)N1C` (stereo unspecified), 4.27%; in that of `CC(C)c1nc2sc3c(c2c(=O)o1)CCCC3`, 0.69%.

With `CN(C)CCCOC(=O)c1ccc(Cl)cc1Cl`, the growth inhibition was 5.84%. As for `CCCCC(=O)Nc1c(O)c2ccccc2[nH]c1=O`, the growth inhibition is 3.38%. In the case of `COC(=O)C1=C(N)Oc2cc(C)oc(=O)c2C1c1ccncc1` (stereo unspecified) it was -1.55%; in that of `COc1ccccc1-c1cc(-c2cc(Cl)ccc2O)n[nH]1`, 15%. In the case of `CCCc1cc(-c2nc(N)ncc2-c2ccc3c(c2)OCCCO3)c(O)cc1OC` it was 78.2% (active).

Consider `c1ccc(N2CCN(c3nc(-c4ccccn4)nc4ccccc34)CC2)cc1`, for which the growth inhibition is 64.6% (active). For `COc1ccc(C(=O)c2ccc(N3CCOCC3)cc2)c(OC)c1` the value was 44.9%; for `CCOC(=O)C(C)Oc1nc(Oc2ccccc2)nc(N(C)C)n1` (stereo unspecified), 6.36%. As for `Cn1c(=O)c2c(nc(NCc3ccc4c(c3)OCO4)n2Cc2ccccc2)n(C)c1=O`, the growth inhibition is 67.4% (active). As for `COC(=O)c1ccccc1N1C(=O)[C@@H]2C(c3ccc(Br)cc3)=NO[C@@H]2C1=O`, the growth inhibition was 3.29%. In the case of `CCc1cn([C@H]2C[C@H](O)[C@@H](CO)O2)c(=O)[nH]c1=O` it was 29.9%; in that of `CCCCNC(=O)C(C#N)c1nc2ccccc2nc1N1CCN(Cc2ccc3c(c2)OCO3)CC1` (stereo unspecified), 11.1%; in that of `COc1ccccc1-c1nnc2n1N=C(c1ccc(O)c(O)c1)CS2`, 74.4% (active). For `COc1ccccc1-n1c(N)c(C(=O)NCC2CCCO2)c2nc3ccccc3nc21` (stereo unspecified) the value was 52.9% (active); for `CC(=O)Nc1ccc(OC(=O)CC2SC(=O)NC2=O)cc1` (stereo unspecified), 1.99%. As for `Fc1ccc2[nH]c3c(N4CCN(c5ccccc5)CC4)ncnc3c2c1`, the growth inhibition is 90.1% (active). Consider `CCOC(=O)CNC(=O)Nc1ccccc1C(=O)OC`, for which the growth inhibition was -3.41%.

Consider `CCC1=Nc2ccccc2NC2=C1C(=O)CCC2`, for which the growth inhibition is 1%. On to `CSc1nc(C)c2c(c1C#N)CCCC2`, for which the growth inhibition is 11.1%. In the case of `Cc1cccc(C)c1NC(=O)C1CCCCN1C` (stereo unspecified) it was -1.85%; in that of `N#Cc1ccc(-c2cccnc2)nc1SCC(=O)Nc1sc2c(c1C#N)CCC2`, 14.6%. In the case of `C=CCc1cccc(/C=N/n2cnnc2)c1O` it was 2.3%. For `O=C(O)CC(SCc1ccc(C(=O)O)o1)C(=O)O` (stereo unspecified) the value was -5.57%; for `CCN(CC)C(=O)CSC1=C(C#N)C(c2ccco2)C(C(=O)OCCOC)=C(C)N1` (stereo unspecified), 1.8%; for `CN(C=C1C(=O)CC(C)(C)CC1=O)CCN1CCNCC1`, 3.03%.

As to `CC(=O)Oc1oc(-c2ccccc2)nc1/C=N/c1ccccn1`, the growth inhibition is 17.6%. In the case of `COc1cc([C@@H]2c3cc4c(cc3[C@H](O)[C@H]3COC(=O)[C@H]23)OCO4)cc(OC)c1OC` it was 66.9% (active); in that of `CN(C)CCCN1c2ccccc2CCc2ccccc21`, 16.1%.

As for `Cc1cc(C)n(CC2CC(=O)N(c3ccc(F)c(Cl)c3)C2=O)n1` (stereo unspecified), the growth inhibition is 1.52%. In the case of `CCCCOc1ccc(C(=O)CCN2CCCCC2)cc1` it was -1.37%.

With `CCOC(=O)CSC1=C(C#N)C(c2ccc(C)cc2)C(C(=O)OC)C(=O)N1` (stereo unspecified), the growth inhibition is 8.41%. In the case of `CCOC(=O)c1cc2c(=O)n3ccccc3nc2n(Cc2ccccc2Cl)c1=N`, the growth inhibition was 52.6% (active). In the case of `CSc1nc(N)nc(SCC(=O)CC(=O)OC(C)C)c1C#N`, the growth inhibition is 7.59%. For `COc1cccc(C2C(C#N)=C(N)Oc3cc(C)[nH]c(=O)c32)c1OC` (stereo unspecified) the value was 2.31%. In the case of `O=C(NCC(F)(F)F)Nc1nnc(C(F)(F)F)s1` it was 17.9%. For `CCc1cc2c(=O)c(-c3nc4ccccc4[nH]3)coc2cc1OC(=O)N1CCOCC1`, the growth inhibition was -4.96%. In the case of `N#CC1=C(SCC(=O)c2ccc(Cl)cc2)NC2=C(C(=O)CCC2)C1c1ccco1` (stereo unspecified) it was 80% (active); in that of `N#Cc1nc(COc2ccc(Cl)cc2)oc1N1CCN(Cc2ccccc2)CC1`, 21.8%.

As to `C(=C\c1ccccc1)/CN1CCN(C(c2ccccc2)c2ccccc2)CC1`, the growth inhibition was 22.9%. On to `CCOC(=O)CSC1=C(C#N)C(c2ccc(OC)cc2)C2=C(CC(C)(C)CC2=O)N1` (stereo unspecified), for which the growth inhibition is 9.46%. On to `CCN(CC)c1ncc(C)c(=O)[nH]1`, for which the growth inhibition is -0.05%.

Source of the values: PubChem BioAssay AID371 (SRMLSC, 2006).
